# Laboratory results from PubChem BioAssay.
# Where “and” joins values, the source holds several entries; their conditions need not be identical. Identical values can stand only once. Calls of active or inactive are those of the source. How the calls were made is not given here.
# Target: L-lactate dehydrogenase (Plasmodium falciparum (isolate CDC / Honduras)) (UniProt Q27743)
# Assay: PfLDH activity inhibition – cell lysate, 3D7 strain, counter-screen for P. falciparum growth inhibition project (AID 2304);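 further: 0% = vehicle and 100% = reference inhibitor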
# Conditions: P. falciparum 3D7 crude extract, LDH APAD/NBT absorbance; at 2 µM; hits give high values
# Sequence of L-lactate dehydrogenase (Plasmodium falciparum (isolate CDC / Honduras)) (Q27743 whole entry, looked up): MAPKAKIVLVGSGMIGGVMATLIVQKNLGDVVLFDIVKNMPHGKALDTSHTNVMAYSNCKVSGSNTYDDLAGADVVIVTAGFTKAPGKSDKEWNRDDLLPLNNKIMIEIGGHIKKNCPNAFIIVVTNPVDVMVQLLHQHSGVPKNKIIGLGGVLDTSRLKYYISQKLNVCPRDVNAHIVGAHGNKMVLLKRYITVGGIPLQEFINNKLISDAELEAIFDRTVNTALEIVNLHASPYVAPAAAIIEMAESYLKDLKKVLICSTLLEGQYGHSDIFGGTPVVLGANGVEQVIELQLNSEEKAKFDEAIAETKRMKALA
row,SMILES,inhibition
1,CCCc1cn2c3c(cc(C(=O)N[C@@H](Cc4ccccc4)[C@H](O)CNC4CCCCC4)cc13)N(CC)S(=O)(=O)CC2,-2% (inactive)
2,CC(C)CNCc1cccc(-c2cccc(CNCCCN3CCN(C)CC3)c2)c1,1% (inactive)
3,CC(CCc1ccccc1)NCC(O)c1ccc2c(c1)S(=O)(=O)c1ccccc1N2 (configuration not stated),0% (inactive)

# System: not listed separately
# Assay: inhibition of 3D7 malaria parasite growth – strain 3D7 (AID 2306);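 further: 0% = DMSO wells and 100% = chloroquine plus artemisinin control wells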
# Conditions: P. falciparum 3D7 erythrocytic growth, LDH absorbance, 72 h; at 2 µM; hits give high values
row,SMILES,growth inhibition
1,COc1ccc(C(C(=O)NC2CCN(C[C@H](O)c3ccnc4ccc(OC)cc34)CC2)N2CCN(Cc3ccccc3)CC2)cc1 (some centres not stated),100% (active)
2,CS(=O)(=O)c1ccc2nc(NC(=O)c3csnn3)sc2c1,90% (active)
3,O=C(/C=C/c1ccc(Cl)c(Cl)c1)NCCCCCN1CCCN(C(=O)Nc2cccc(F)c2)CC1,97% (active)
4,Cn1ccnc1S(=O)(=O)CCNCc1ccc(-c2ccc3ncnc(Nc4ccc(OCc5cccc(F)c5)c(Cl)c4)c3c2)o1,101% (active)
5,Cc1ccccc1C1CCN(C2CCC(NC(=O)/C=C/c3cccc(F)c3)CC2)CC1 (configuration not stated),84% (active)
6,Cc1nc2ccccc2c(=O)n1NCc1ccc(Cl)c(Cl)c1,96% (active)
7,CCNc1cc(C)nc(Nc2ccc(NS(=O)(=O)c3ccccc3)cc2)n1,100% (active)
8,CCCCCCCc1ccc(-c2c(C)[nH]c(C)c(Cl)c2=O)cn1,99% (active)
9,O=C(C=Cc1cn(-c2ccccc2)nc1-c1cccs1)N1CCN(c2ccncc2)CC1,100% (active)
10,O=C(Nc1ccc(C(F)(F)F)cc1)Nc1ccccc1N1CCNCC1,94% (active)
11,CCC(CC(NCCCCNC(=O)c1ccc(NC(=O)c2ccc(Cl)cc2)cc1)c1ccccc1)c1ccccc1OC (configuration not stated),100% (active) and 89% (active)
12,O=C(/C=C/c1ccc(Cl)c(Cl)c1)NCCCCCN1CCC(NC(=O)Nc2cccc(C(F)(F)F)c2)CC1,102% (active)
13,Cc1noc(C)c1-c1ccc2c(Nc3ccccc3C(C)(C)C)c(C(=O)NCc3ccc(OC(C)C)cc3)cnc2c1,100% (active)
14,FC(F)(F)c1cccc(CNCCCCCNCc2ccc(Cl)cc2)c1,91% (active)
15,C[C@@H]1CN(c2nc(NCCc3ccc(O)cc3)nc(NCc3ccccc3-c3ccc(C(F)(F)F)cc3)n2)C[C@H](C)N1,100% (active)
16,CC1(CCc2ccccc2)N=C(N)N=C(N)C1c1ccc(Cl)c(Cl)c1 (configuration not stated),98% (active)
17,CCN(CC)C(=NCCCCCCN=C(NC(N)=NCc1cccc(Cl)c1)N(CC)CC)NC(N)=NCc1cccc(Cl)c1,99% (active)
18,Cc1nc(-c2ccc(-c3ccc(NC(=O)c4coc5ccc(N6C[C@@H](C)N[C@@H](C)C6)cc45)cc3)c(C)c2)no1,101% (active)
19,COc1ccc(CCn2c(=N)c(C(=O)NCc3cccnc3)cc3c(=O)n4cccc(C)c4nc32)cc1,92% (active)
20,O=C(NCC1CCN(Cc2ccc(F)cc2)C1)c1cc(-c2cccc(C(F)(F)F)c2)cs1 (configuration not stated),93% (active)

row,SMILES,growth inhibition
1,c1ccc(COc2ccc(C3CCCCC3)cc2)nc1,99% (active)
2,Clc1ccc2c(NCCNc3ccnc4cc(Cl)ccc34)ccnc2c1,101% (active)
3,NC1=NC(c2ccccc2)(c2ccccc2)C(=O)N1CC1CCC1,96% (active)
4,CCc1cn2c3c(cc(C(=O)N[C@@H](Cc4cc(F)cc(F)c4)[C@H](O)CNC4CC4)cc13)N(C)S(=O)(=O)CC2,100% (active)
5,CCNc1cc(C(=O)N[C@@H](Cc2ccc(F)c(F)c2)[C@H](O)CNCc2cccc(OC)c2)cc(N2CCCCS2(=O)=O)c1,99% (active)
6,CN(C)CCOc1cc(NC(=O)Nc2ccc(-c3ccncc3)c(C(F)(F)F)c2)ccc1Cl,100% (active)
7,COc1c(C2CCN(CCCCNC(=O)c3noc(-c4ccc(C#N)cc4)n3)CC2)ccc2c1CCCC2,99% (active)
8,CC1(C)N=C(N)N=C(N)N1OCCCCOc1ccccc1,95% (active)
9,O=C(Nc1cccc(-c2cccc(-c3nc4ccccc4[nH]3)c2)c1)N[C@@H]1C[C@H]1c1ccccc1,87% (active) and 90% (active)
10,COc1cc(F)c2ncc(Cl)c([C@H](O)CN3CCC(NCc4cc5c(cn4)OCCO5)CC3)c2c1,102% (active)
11,CN1CCCN(Cc2ccc(-c3cccc(NC(=O)c4ccc(F)cc4)c3)cc2)CC1,89% (active)
12,COc1cccc(CNC(=O)c2cnc(N3CCN(c4ccncc4)CC3)c(Cl)c2)c1,89% (active)
13,COc1ccc(CNCc2ccccc2)cc1-c1ccc(S(=O)(=O)NCCN2CCCC2)cc1,96% (active)
14,O=C(Nc1cc(Cl)c(Cl)cc1NC(=O)c1cccc(-c2ccccc2)c1O)c1cccc(-c2ccccc2)c1O,100% (active)
15,CCc1c(C)nc2nc(Cc3cccc(F)c3)nn2c1N1CCN(c2ccccn2)CC1,100% (active)
16,Cn1ncc2c3c(CCN4CCC(NCc5cc6c(cn5)OCCO6)CC4)c(Cl)cnc3ccc21,95% (active)
17,CCCc1cn2c3c(cc(C(=O)N[C@@H](Cc4ccccc4)[C@H](O)CNC4CCCCC4)cc13)N(CC)S(=O)(=O)CC2,98% (active)
18,CC(C)CNCc1cccc(-c2cccc(CNCCCN3CCN(C)CC3)c2)c1,88% (active)
19,CC(CCc1ccccc1)NCC(O)c1ccc2c(c1)S(=O)(=O)c1ccccc1N2 (configuration not stated),95% (active)
